For test [1], the target named is Glutathione peroxidase 1 (Homo sapiens) (UniProt P07203). Nature of the test: Primary qHTS Assay for Inhibitors of Recombinant Selenoprotein Glutathione Peroxidase 1 (GPX1) (AID 1845191). Also: nearly all actives have a fitted effect of over 65% in size. The method, boiled down: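 Recombinant GPX1 (10 nM final) was preincubated with compound for 30 min at room temperature, then reacted with 1 mM GSH, 0.5 mM CHP, 0.5 mM NADPH and 100 nM glutathione reductase; NADPH fluorescence (340/450 nm) was read at 0 and 15 min.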
Glutathione peroxidase 1 (Homo sapiens), sequence (P07203 whole entry, looked up): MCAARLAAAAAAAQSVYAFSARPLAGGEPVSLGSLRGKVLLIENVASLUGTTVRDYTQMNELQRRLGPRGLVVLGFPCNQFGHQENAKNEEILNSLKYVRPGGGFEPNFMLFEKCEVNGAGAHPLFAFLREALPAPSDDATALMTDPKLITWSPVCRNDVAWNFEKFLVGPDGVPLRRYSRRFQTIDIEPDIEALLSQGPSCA
(Quantitative high-throughput screening tests each substance at several concentrations.)

The target in test [2] is Phospholipid hydroperoxide glutathione peroxidase GPX4 (Homo sapiens) (UniProt P36969). Nature of the test: Primary qHTS Assay for Inhibitors of Recombinant Selenoprotein Glutathione Peroxidase 4 (GPX4) (AID 1845192). Also: nearly all actives have a fitted effect of over 65% in size. Also: potency is read from the fitted curve at half-maximal effect. Put shortly: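 GR-coupled readout: 100 nM GR, 1 mM GSH, 0.5 mM NADPH; NADPH fluorescence (ex 340/em 450 nm) read at t=0 and after 15 min RT. GPX4 200 nM, preincubated 30 min with compound; substrate 0.5 mM CHP.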
Phospholipid hydroperoxide glutathione peroxidase GPX4 (Homo sapiens), sequence (P36969 whole entry, looked up): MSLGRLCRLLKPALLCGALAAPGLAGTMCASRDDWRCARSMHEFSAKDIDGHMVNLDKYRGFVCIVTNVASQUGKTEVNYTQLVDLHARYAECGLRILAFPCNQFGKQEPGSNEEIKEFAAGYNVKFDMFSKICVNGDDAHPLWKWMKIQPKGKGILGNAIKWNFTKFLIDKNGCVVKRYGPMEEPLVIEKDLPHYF

Test [3] in a line: qHTS drug screen for cell cycle checkpoint inhibitors in PARPi-resistant BRCA-mutant ovarian cancer cell lines. (AID 1963452; calls by dose curve). The conditions noted are these: PEO1/OlaR viability, CellTiter-Glo luminescence, 96 h, stronger effect = lower value. The method, boiled down: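 PEO1, PEO4 and PEO1/OlaR ovarian cancer cells, 600 per well, exposed 96 h at 37C to a dilution series. Viability read by CellTiter-Glo luminescence, normalized to DMSO and empty wells; activity summarized as Z-AUC.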

Test [4] deals with 3D7. Nature of the test: qHTS profiling for inhibitors of Plasmodium falciparum proliferation (AID 504749). Also: potency is read from the fitted curve at half-maximal effect; nearly all actives have a fitted effect of over 60% in size. As to conditions: P. falciparum in erythrocytes, SYBR Green DNA, 72 h; series mostly up to 28.7 µM. The method, boiled down: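 P. falciparum-infected erythrocytes (0.3% parasitemia, 2.5% hematocrit final) were exposed to compounds for 72 h at 37 C in 5% CO2, then lysed with SYBR Green buffer overnight at room temperature; parasite DNA fluorescence was normalized to artemisinin and DMSO controls.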

In test [5] the target is Cytochrome P450 3A4 (Homo sapiens) (UniProt P08684). Put plainly: qHTS for inhibitors of CYP3A4 against the NCATS DSHEA and TCM libraries (AID 1919971).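 Also: % is scaled to controls: 0 for no effect and ±100 for the full control effect; inhibition lowers luminescence from luciferin made by CYP3A4.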 The method, boiled down:
(§1)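 Light output from converted D-luciferin reports remaining CYP activity. Compounds preincubate with enzyme and substrate for 15 min; NADPH regeneration (1x final) runs the reaction for 30-45 min.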

Test [6] deals with Cytochrome P450 2D6 (Homo sapiens) (UniProt P10635). Put plainly: qHTS for inhibitors of CYP2D6 against the NCATS DSHEA and TCM libraries (AID 1919972). Also: % is scaled to controls: 0 for no effect and ±100 for the full control effect. The method, boiled down: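 Steps: enzyme plus luciferin substrate dispensed; test substances pinned; 15 min RT; 1x NADPH regenerating solution added, 30–45 min RT protected from light; detection reagent, 30 min RT; luminescence measured. Minus-enzyme wells as background.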
Cytochrome P450 2D6 (Homo sapiens), sequence (P10635 whole entry, looked up): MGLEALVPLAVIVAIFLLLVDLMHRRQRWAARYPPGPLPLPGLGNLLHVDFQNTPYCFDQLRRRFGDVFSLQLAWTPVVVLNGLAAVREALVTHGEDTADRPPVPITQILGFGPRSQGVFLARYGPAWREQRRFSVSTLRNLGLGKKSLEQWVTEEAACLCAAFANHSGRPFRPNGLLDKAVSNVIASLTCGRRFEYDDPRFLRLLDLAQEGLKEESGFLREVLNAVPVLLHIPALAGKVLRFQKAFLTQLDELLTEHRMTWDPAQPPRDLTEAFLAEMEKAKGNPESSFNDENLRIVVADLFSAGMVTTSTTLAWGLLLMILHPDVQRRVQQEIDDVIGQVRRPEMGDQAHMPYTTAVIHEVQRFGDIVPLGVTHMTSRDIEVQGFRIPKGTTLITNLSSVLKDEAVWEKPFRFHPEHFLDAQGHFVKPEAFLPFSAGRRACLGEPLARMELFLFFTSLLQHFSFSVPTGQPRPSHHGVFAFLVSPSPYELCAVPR

Test [7] deals with Cytochrome P450 2C9 (Homo sapiens) (UniProt P11712). Put plainly: qHTS for inhibitors of CYP2C9 against the NCATS DSHEA and TCM libraries (AID 1919973).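 Also: luminogenic pro-luciferin CYP2C9 substrate turned into luciferin with NADPH regeneration; % is scaled to controls: 0 for no effect and ±100 for the full control effect.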 Put shortly: as §1
Cytochrome P450 2C9 (Homo sapiens), sequence (P11712 whole entry, looked up): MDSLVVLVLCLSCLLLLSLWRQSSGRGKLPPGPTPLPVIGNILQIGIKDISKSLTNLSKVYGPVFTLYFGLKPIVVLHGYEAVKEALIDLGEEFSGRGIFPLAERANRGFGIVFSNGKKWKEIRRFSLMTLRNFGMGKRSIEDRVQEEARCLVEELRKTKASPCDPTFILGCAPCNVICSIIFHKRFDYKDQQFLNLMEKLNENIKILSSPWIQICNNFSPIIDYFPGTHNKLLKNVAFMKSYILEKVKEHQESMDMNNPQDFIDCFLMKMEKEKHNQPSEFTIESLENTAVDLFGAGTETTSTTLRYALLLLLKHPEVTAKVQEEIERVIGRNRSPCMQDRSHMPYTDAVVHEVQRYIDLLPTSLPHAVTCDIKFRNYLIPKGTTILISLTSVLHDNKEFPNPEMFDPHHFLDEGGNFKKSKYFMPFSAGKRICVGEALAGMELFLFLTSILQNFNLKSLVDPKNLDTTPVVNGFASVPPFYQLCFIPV
Test [8] has as its target Cytochrome P450 2C19 (Homo sapiens) (UniProt P33261). Put plainly: qHTS for inhibitors of CYP2C19 against the NCATS DSHEA and TCM libraries (AID 1919974).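 Also: luminescence from luciferin released by CYP2C19 oxidation of a pro-luciferin substrate.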 Also: potency is read from the fitted curve at half-maximal effect. The method, boiled down: as §1
Test [9] in a line: KB-3-1 P-gp reporter qHTS against the NCATS DSHEA and TCM libraries (AID 1919975). Also: 0% is about no effect. The method, boiled down:
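CellTiter-Glo luminescence viability readout; KB-3-1 parental cells, 500/well, attached ~4 h, then compound for ~72 h, 37C, 5% CO2. Bortezomib intraplate control.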

Test [10] has as its target Cytochrome P450 1A2 (Homo sapiens) (UniProt P05177). Put plainly: qHTS for inhibitors of CYPIA2 against the NCATS DSHEA and TCM libraries (AID 1919976). Also: potency is read from the fitted curve at half-maximal effect. The method, boiled down: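 In this quantitative HTS, inhibition of recombinant human CYP1A2 was measured as loss of luciferin-derived luminescence. Turnover ran 30-45 min at RT after NADPH regeneration solution was added.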

A short description of test [11]: qHTS Counterscreen for compound interference against the NCATS DSHEA and TCM libraries (AID 1919978).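 Also: compounds preincubated with 1 µM D-luciferin or buffer before detection reagent; % of control where 0% means no effect.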 As to conditions: firefly luciferase detection reagent interference, luminescence. The method, boiled down: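 Luminescence counterscreen for detection-kit interference: compounds at 19.5 nM–39.8 uM final, 15 min RT with 1 uM D-luciferin or buffer only; detection reagent added, 30 min RT, then read.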

Test [12] is described as follows: Dual reporter qHTS for agonist of Pregnane X Receptor (hPXR) against the NCATS DSHEA and TCM libraries: Fluorescence readout (AID 1920058). Also: 0% is about no effect. Put shortly:
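Measures viability of the PXR reporter HepG2 line by protease-substrate fluorescence (405/540 nm), taken 1 h after CellTiter-Fluor addition. Substances are tested as concentration series over a ~24 h exposure, with rifampicin as agonist control.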

For test [13], the target named is Nuclear receptor subfamily 1 group I member 2 (Homo sapiens) (UniProt O75469). Nature of the test: Dual reporter qHTS for agonist of Pregnane X Receptor (hPXR) against the NCATS DSHEA and TCM libraries: Luminescence readout (AID 1920059). Also: 0% is about no effect. Put shortly: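 hPXR-LucHepG2 cells in phenol red-free DMEM with 5% charcoal-stripped FBS, 2000 cells/well, attached 5 h, then exposed 24 h at 37C to compounds; rifampicin as positive agonist control (2.8 nM–92 uM). Luciferase luminescence read.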
Nuclear receptor subfamily 1 group I member 2 (Homo sapiens), sequence (O75469 whole entry, looked up): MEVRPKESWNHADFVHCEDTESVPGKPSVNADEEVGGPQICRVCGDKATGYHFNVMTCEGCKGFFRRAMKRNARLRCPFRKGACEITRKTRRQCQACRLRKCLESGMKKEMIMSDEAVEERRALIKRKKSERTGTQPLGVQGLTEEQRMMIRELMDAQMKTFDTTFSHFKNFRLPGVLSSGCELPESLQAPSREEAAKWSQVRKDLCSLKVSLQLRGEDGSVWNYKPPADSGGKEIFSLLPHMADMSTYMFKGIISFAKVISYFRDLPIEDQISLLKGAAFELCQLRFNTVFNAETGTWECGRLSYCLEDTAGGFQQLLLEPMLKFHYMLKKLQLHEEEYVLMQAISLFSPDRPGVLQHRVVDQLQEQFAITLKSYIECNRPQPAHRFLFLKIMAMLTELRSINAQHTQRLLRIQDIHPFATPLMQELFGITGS

The target is the same in test [14]. Put plainly: Dual reporter qHTS for antagonist of Pregnane X Receptor (hPXR) against the NCATS DSHEA and TCM libraries: Luminescence Readout (AID 1920060). Also: 0% is about no effect. Put shortly: (§2)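 Rifampicin-stimulated (2 uM final) hPXR-luciferase HepG2 cells were treated for 24 h with DSNP/TCM substances. Viability came from CellTiter-Fluor fluorescence, reporter activity from ONE-Glo luminescence.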

The nature of test [15]: Dual reporter qHTS for antagonist of Pregnane X Receptor (hPXR) against the NCATS DSHEA and TCM libraries: Fluorescence Readout (AID 1920061). Also: 0% is about no effect. Put shortly:
as §2

The target of test [16] is Luciferin 4-monooxygenase (Photinus pyralis) (UniProt P08659). Nature of the test: Primary firefly luciferase (FLuc) qHTS assay for identification of artifact compounds. (AID 1845220). Also: nearly all actives have a fitted effect of over 60% in size. Put shortly:
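Reaction readout was CCD-imaged luminescence, taken 5 min after adding 10 nM purified firefly enzyme to compound-treated wells holding 10 uM luciferin and ATP in pH 7.6 buffer.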

A short description of test [17]: Primary fluorescence-based thiol-reactive (MSTI) qHTS assay for identification of artifact compounds. (AID 1845221).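 Also: thiol-reactive compounds lower the probe fluorescence signal; nearly all actives have a fitted effect of over 65% in size.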 The method, boiled down: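 First, 4 uM MSTI in 2% DMSO/PBS pH 7.4 was dispensed; next, compounds were added; then plates sat 1 h at room temperature without light. Finally, emission at 598 nm was recorded.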
Test [18] can be described thus: Primary redox qHTS assay for identification of artifact compounds. (AID 1845223).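 Also: 0% = DMSO and 100% = reference compound.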 Put shortly:
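Amplex Red (25 uM) and HRP (250 mU/mL) in HBSS, with compounds for 15 min, then 250 uM DTT for 30 min, room temperature, dark. Fluorescence 525/598 nm read; normalized to DMSO and 10 uM DA3003; Hill fit.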

Test [19] relates to Nanoluciferase (engineered Oplophorus gracilirostris luciferase). Nature of the test: Primary Nanoluciferase (NLuc) qHTS assay for identification of artifact compounds. (AID 1845222).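 Also: NLuc secreted into diluted conditioned medium of S16 cells; 0% = DMSO and -100% = no enzyme.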 Put shortly: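 Concentration-response data were obtained by luminescence after 5 min with Nano-Glo substrate at 1:100. The enzyme was diluted S16 NLuc-expressing cell medium, preincubated with compound for 15 min at RT. Curves were fitted with a 4-parameter Hill model.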

Where [20] appears, read: measured here: PEO1 parental Z-AUC.

SMILES strings stand for the structures. Inconclusive results are not listed. Calls of active or inactive are those of the source. Unless noted, calls follow the shape of the dose curve; as a rule, active = well fitted curve in the direction sought with a large enough effect; inconclusive = small, poorly fitted or top-dose-only effect, or another doubt; inactive = no such curve, though single readings can be large; an effect the other way counts as inactive or inconclusive.

Cytochrome P450 2C19 (Homo sapiens), sequence (P33261 whole entry, looked up): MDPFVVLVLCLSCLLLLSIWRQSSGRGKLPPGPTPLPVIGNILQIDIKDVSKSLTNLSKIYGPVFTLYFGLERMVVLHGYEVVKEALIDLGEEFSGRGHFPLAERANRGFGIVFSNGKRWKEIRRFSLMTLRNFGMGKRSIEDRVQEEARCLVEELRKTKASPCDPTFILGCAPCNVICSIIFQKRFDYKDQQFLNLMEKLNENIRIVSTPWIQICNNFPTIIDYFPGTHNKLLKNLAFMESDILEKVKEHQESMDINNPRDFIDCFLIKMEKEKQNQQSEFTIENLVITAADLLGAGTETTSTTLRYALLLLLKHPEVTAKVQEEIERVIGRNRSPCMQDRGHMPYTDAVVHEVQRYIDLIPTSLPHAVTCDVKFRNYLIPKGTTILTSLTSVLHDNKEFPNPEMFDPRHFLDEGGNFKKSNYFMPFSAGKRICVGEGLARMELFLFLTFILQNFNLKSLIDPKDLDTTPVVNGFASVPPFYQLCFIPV
Cytochrome P450 3A4 (Homo sapiens), sequence (P08684 whole entry, looked up): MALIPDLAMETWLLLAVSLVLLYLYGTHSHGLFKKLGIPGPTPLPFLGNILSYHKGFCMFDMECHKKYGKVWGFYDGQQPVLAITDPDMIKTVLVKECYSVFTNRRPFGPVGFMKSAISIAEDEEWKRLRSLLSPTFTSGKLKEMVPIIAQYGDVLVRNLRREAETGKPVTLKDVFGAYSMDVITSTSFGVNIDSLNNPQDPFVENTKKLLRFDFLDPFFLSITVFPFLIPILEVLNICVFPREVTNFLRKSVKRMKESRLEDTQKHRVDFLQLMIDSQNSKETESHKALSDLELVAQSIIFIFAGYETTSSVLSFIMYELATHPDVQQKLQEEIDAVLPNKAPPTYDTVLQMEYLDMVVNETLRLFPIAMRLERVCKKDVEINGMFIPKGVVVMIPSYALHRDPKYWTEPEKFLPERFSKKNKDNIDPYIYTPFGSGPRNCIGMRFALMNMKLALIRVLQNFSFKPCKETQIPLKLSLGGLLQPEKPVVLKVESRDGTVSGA
Cytochrome P450 1A2 (Homo sapiens), sequence (P05177 whole entry, looked up): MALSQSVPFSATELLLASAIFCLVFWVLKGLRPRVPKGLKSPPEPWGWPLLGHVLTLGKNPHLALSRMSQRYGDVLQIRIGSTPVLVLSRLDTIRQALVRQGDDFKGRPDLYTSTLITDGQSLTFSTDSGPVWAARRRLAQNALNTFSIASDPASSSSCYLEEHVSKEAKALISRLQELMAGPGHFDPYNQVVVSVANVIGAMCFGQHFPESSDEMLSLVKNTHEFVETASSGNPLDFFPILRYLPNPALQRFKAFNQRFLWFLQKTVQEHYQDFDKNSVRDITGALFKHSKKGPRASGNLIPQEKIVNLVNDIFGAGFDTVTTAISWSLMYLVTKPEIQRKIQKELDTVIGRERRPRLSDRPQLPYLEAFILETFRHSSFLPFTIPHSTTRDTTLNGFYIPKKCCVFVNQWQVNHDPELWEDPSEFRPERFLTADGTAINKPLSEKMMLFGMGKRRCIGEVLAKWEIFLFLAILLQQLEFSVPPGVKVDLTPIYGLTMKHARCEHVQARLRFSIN

Consider `O=[N+]([O-])c1ccc(O)c2ncccc12`, for which the Potency entry in test [1] and in test [2] was “inactive” throughout. In addition, the values for the Z-AUC in test [3], in test [3] (setting [20]) and in test [3] (measured here: PEO4 Z-AUC) were -0.66 (inactive), -0.828 and -1.06, respectively. Besides, in test [4], the Potency is 11.2 µM (active).

Consider `CC1(C)O[C@@H]2C[C@H]3[C@@H]4CCC5=CC(=O)C=C[C@]5(C)[C@@]4(F)[C@@H](O)C[C@]3(C)[C@]2(C(=O)CO)O1`, for which the Potency result in test [1] and in test [2] was “inactive” each time. Besides, the Z-AUC in test [3] is 0.569 (inactive); in [3] (setting [20]), 1.66; in test [3] (measured here: PEO4 Z-AUC), 0.813.

Turning to `C[N+](C)(C)CCO`, the Potency result in test [1], in [2], in test [8] and in test [10] was “inactive” throughout. For the same compound, the result in test [5], in test [6], in test [7], in test [9], in [12] and in [13] was inactive. Further, the compound was called inactive in test [14] and in test [15]. Besides, in [11], the max response was 2.09% (inactive).

`CO/N=C(/C(=O)N[C@@H]1C(=O)N2C(C(=O)[O-])=C(C[n+]3ccn4ncccc43)CS[C@H]12)c1nsc(N)n1`: in test [2], the Potency is 17.8 µM (active).

As to `CC1(C)O[C@@H]2C[C@H]3[C@@H]4C[C@H](F)C5=CC(=O)C=C[C@]5(C)[C@@]4(F)[C@@H](O)C[C@]3(C)[C@]2(C(=O)CO)O1`, the Potency entry in test [1] and in test [2] was “inactive” each time. Besides, the results for the Z-AUC in test [3], in test [3] (setting [20]) and in [3] (measured here: PEO4 Z-AUC) were -1.1 (inactive), 0.399 and -0.582, respectively.

Consider `COC(=O)/C=C\C(=O)OC`, for which the Potency entry in [2] was “inactive”.

Regarding `O=C(CCCCCCCCC#CI)Oc1ccccc1`, the Potency entry in [1], in test [2], in test [16] and in test [17] was “inactive” each time. The compound was called inactive in test [18].

On to `O=[N+]([O-])c1cncn1CCN1CCOCC1`, for which the Potency result in test [1] and in [2] was “inactive” each time. The Z-AUC is 1.32 (inactive) in test [3], 1.34 in test [3] (setting [20]) and 1.02 in [3] (measured here: PEO4 Z-AUC).

`CCOC(=O)NNc1nncc2ccccc12`: in test [2], the Potency entry is “inactive”.

Regarding `Nc1ncnc2n[nH]c(Nc3ccc(F)cc3)c12`, the Potency result in [1], in [2], in test [16] and in test [19] was “inactive” in each case. In test [18], the result was inactive.

With `O=C(O)CCCC[C@@H]1SC[C@@H]2NC(=O)N[C@@H]21`, the Potency entry in [1] and in test [2] was “inactive” in each case. For the same compound, the compound was classed as inactive in test [5], in [6], in test [7], in test [9], in test [12] and in test [13]. Also, the result in [14] and in test [15] was inactive. The results for the Potency in test [8] and in test [10] were 3.55 µM (active) and 3.98 µM (active), respectively. Besides, the max response in test [11] was 3.76% (inactive).
